Sampled rows, rich in hits. Any-hit rate of the full collection: about 4.3%.
ADAM17 inh: inhibits human ADAM17; inhibition, % at 6.95 µM; AID 720648; 0.83% of 370,000 active; recombinant ADAM17, EDANS/DABCYL FRET peptide cleavage;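 active = inhibition above the mean of compounds lying between control limits plus 3 SD, set per campaign, cut at about 8.5% in these data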
ADAM10 inh: inhibits human ADAM10. inhibition, % at 7 µM. O14672. AID 720582. 0.62% of 370,000 active. recombinant ADAM10, EDANS/DABCYL FRET peptide cleavage, 3 h;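 active = inhibition above a per-campaign cutoff equal to the mean of compounds falling between control-based bounds plus 3 SD, cut at about 20% in these data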
Target sequence (O14672 214-748 limits assumed): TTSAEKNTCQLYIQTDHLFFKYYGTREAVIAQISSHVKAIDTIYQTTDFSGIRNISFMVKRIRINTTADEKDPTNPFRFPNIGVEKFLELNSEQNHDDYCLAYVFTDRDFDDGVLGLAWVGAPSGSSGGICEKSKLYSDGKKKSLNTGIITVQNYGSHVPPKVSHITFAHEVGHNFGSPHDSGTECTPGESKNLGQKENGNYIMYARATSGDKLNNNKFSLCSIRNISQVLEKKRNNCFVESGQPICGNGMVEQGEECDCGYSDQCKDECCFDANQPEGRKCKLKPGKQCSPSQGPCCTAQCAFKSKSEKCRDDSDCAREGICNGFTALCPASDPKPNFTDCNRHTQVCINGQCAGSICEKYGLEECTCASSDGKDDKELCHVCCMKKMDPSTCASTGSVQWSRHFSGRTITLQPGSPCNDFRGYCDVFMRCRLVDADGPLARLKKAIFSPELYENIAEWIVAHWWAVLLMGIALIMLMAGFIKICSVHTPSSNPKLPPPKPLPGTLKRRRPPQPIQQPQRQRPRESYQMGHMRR
NR3A LBD binder: modulates the human NR3A ligand-binding domain; Tm shift relative to glycine control, % at 25 µM; NR3A LBD differential scanning fluorimetry, Tm shift; 0% = protein alone, 100% = glycine-bound protein; 2.5% of 340,000 active;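 active = melting temperature shift of at least 10% of the positive control shift, at one fixed dose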
sPLA2-III inh: Blocks human group III sPLA2 activity; 0.56% of 370,000 active; QFRET BODIPY PC-A2 liposome hydrolysis, fluorescence; inhibition, % at 12.2 µM;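 active = inhibition above mean plus 3 SD of compounds lying within the high and low control bounds, cut at about 19% in these data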
FAS TE block: blocks the thioesterase domain of human fatty acid synthase | 0.67% of 360,000 active | recombinant FAS-TE, OMFH fluorogenic substrate, fluorescence endpoint | AID 602261 | inhibition, % at 15 µM;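 active = compounds whose normalised, plate-corrected inhibition of enzyme fluorescence in the single-dose primary screen is 50% or more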
hGIII sPLA2 conf: human GIII-sPLA2 inhibition, confirmation | inhibition, % at 12.2 µM | shares compounds with sPLA2-III inh | 34% of 2,000 active | AID 743280 | recombinant hGIII-sPLA2, BODIPY PC-A2 QFRET fluorescence;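 active = mean inhibition across triplicates above the hit cutoff set in the earlier primary screen, cut at about 19% in these data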
535nm interf: 535nm fluorescence interference, HGIII-sPLA2 counter-screen | shares compounds with sPLA2-III inh | BODIPY FL product fluorescence interference, QFRET | inhibition, % at 12.2 µM | 8.5% of 2,000 active | AID 743282;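 active = average inhibition above the solvent-only control mean plus 3 SD, cut at about 6% in these data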
BODIPY interf DR: interferes with 535nm fluorescence in dose response counter-screen. shares compounds with sPLA2-III inh. IC50, µM. AID 743455. 240 tested, under 10 active. BODIPY FL product fluorescence interference, cell-free;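 active = IC50 at or below 10 µM; inactive = IC50 above 10 µM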
A number is an active result; - = inactive; . = no result given.

SMILES	ADAM17 inh	ADAM10 inh	NR3A LBD binder	sPLA2-III inh	FAS TE block	hGIII sPLA2 conf	535nm interf	others
O=C(Nc1nc2ncccn2c1-c1ccc(C(F)(F)F)cc1)c1ccccc1	-	-	.	-	.	.	.
O=C(CCc1ccccc1)NC(c1cccs1)c1cc(Cl)c2cccnc2c1O (configuration not stated)	-	-	-	23	-	-	-
CN(C)c1ccc(/C=N/NC(=O)c2ccn(C)n2)cc1	-	-	-	20	-	-	-
Nc1ccc(Oc2cc(N)cc(Oc3ccccc3)c2)cc1	-	-	-	23.1	-	-	-
CCCCC(=O)NC(c1ccco1)c1cc(Cl)c2cccnc2c1O (configuration not stated)	-	-	-	23	-	-	-
CC1=CC(=O)c2ccccc2C1=O	-	-	-	-	-	.	.
COc1ccc(NC(=O)c2cc(-c3cc(C)ccc3O)n[nH]2)cc1Cl	-	-	326.2	19.6	-	-	-
Nc1nnnn1/N=C/c1ccccc1OCc1ccccc1	-	-	-	-	-	.	.
COc1ccc(-n2c(SCC(=O)Nc3ccc4c(c3)OCCO4)nnc2-c2ccccc2)cc1	-	-	.	-	.	.	.
CCOC1(c2ccccc2)OC(=O)c2ccccc21 (configuration not stated)	-	-	-	22	-	-	-
CCCn1c(=S)[nH]c2cc(C(=O)N3CCN(C4CCCCC4)CC3)ccc2c1=O	-	-	15	20	-	-	-
Cc1ccc(NC(=S)NNC(=O)CSc2nnc(-c3ccc(Cl)cc3)n2C2CCCCC2)cc1	-	-	-	23.4	-	30.2	-	BODIPY interf DR=-
C=CCN1C(=O)/C(=C2/Sc3ccc(OC)cc3N2C)SC1=Nc1ccccc1	-	-	-	94.3	-	-	-
CC(C)c1ccc(C2NC(=S)NC3=C2C(=O)CCC3)cc1 (configuration not stated)	-	-	-	24	-	-	-
CC(C)c1cccc(C(C)C)c1OC(=O)[C@H]1OC(c2ccc(Br)cc2)=C[C@@H]1c1ccc(Br)cc1	-	-	-	-	-	.	.
CC[n+]1c(/C=C/c2ccc(N(C)C)cc2)ccc2ccccc21	-	-	-	25	-	43	-	BODIPY interf DR=-
COc1ccc(NC(=S)N(Cc2ccc(N(C)C)cc2)Cc2ccco2)cc1	-	-	-	22	-	-	-
CC(C)n1cc(C(N)=S)c(=O)n(Cc2ccccc2)c1=O	-	-	-	21	-	-	-
COCCCNC(=O)C1CCN(S(=O)(=O)c2ccc3[nH]c(=O)oc3c2)CC1	-	-	.	-	.	.	.
C[n+]1cc2c3c(ccc2c2ccc4cc5c(cc4c21)OCO5)OCO3	-	-	.	47.7	.	45.7	-	BODIPY interf DR=-
Cc1ccc(Sc2ncnc3onc(C)c23)cc1	-	-	-	-	-	.	.
CC(C)CN(CCCNC(=O)CN1N=C(c2ccc(Cl)cc2)CCC1=O)CC(C)C	-	-	-	25	-	32	-
COc1ccc(CN2CCC(CNC(=O)Nc3ccc(Cl)cc3)CC2)cc1	-	-	.	-	.	.	.
CCOc1cccc(/C=N/NC(=S)Nc2ccccc2[N+](=O)[O-])c1O	-	-	-	24	-	52	14
CC1CCCN(C(C(=O)NC2CCCCC2)c2cc3c(cc2[N+](=O)[O-])OCO3)C1 (configuration not stated)	-	-	-	20	-	-	-
SMILES	ADAM17 inh	ADAM10 inh	NR3A LBD binder	sPLA2-III inh	FAS TE block	hGIII sPLA2 conf	535nm interf	others
C[C@H](CO)N1C[C@H](C)[C@@H](CN(C)C(=O)Nc2ccccc2)OCc2cn(nn2)CCCC1=O	-	-	.	-	.	.	.
O=C(Nc1ccc(-c2noc(-c3ccccc3F)n2)cc1)c1cccs1	-	-	29	21	-	-	-
CN(C1=C(N2CCOCC2)C(=O)c2ccccc2C1=O)c1ccccc1	-	-	-	25	-	44	-	BODIPY interf DR=-
CCNC(=S)NNC(=O)c1nn(C)c(C)c1Cl	-	-	-	-	-	.	.
O=C(OCCN1CCN(C2CN(Cc3cn(Cc4ccccc4Cl)nn3)S(=O)(=O)C2)CC1)c1cccs1 (configuration not stated)	-	-	.	-	.	.	.
COc1ccc(C(=O)N/N=C\c2coc3ccc(Cl)cc3c2=O)cc1	-	-	-	-	-	.	.
O=C1c2ccc(-c3ccc(F)cc3OCc3ccccc3)cc2S(=O)(=O)c2cccc(C(=O)N3CCN(c4ncc(Br)cn4)CC3)c21	-	-	-	-	-	.	.
O=C(NCc1ccco1)c1ccc(N2CCCCC2)c([N+](=O)[O-])c1	-	-	-	-	-	.	.
O=C(/C=C/c1cccs1)Nc1ccncc1	-	-	-	-	-	.	.
COc1ccc(S[C@]2(C(=O)NC(C)C)CC(=O)N[C@@H]2c2ccc(OC)cc2)cc1	-	-	.	-	.	.	.
CSCCCNc1nc(C)nc2c1nnn2Cc1ccccc1	-	-	.	-	.	.	.
Cc1cc(Cl)ccc1OCC(=O)N/N=C/c1ccc[nH]1	-	-	.	-	.	.	.
CC1(c2nnnn2Cc2ccccc2)CCCCC(=O)N1Cc1cccs1 (configuration not stated)	-	-	.	-	.	.	.
S=c1[nH]nc(-c2ccccn2)n1/N=C/c1cccc2ccccc12	-	-	-	21	-	27	-
COc1ccccc1NS(=O)(=O)c1cc(NC(=O)c2sc3cc(Cl)ccc3c2Cl)ccc1C	-	-	-	-	-	.	.
COCCSc1ccccc1C(=O)Nc1cc([N+](=O)[O-])ccc1OC	-	-	-	-	-	.	.
S=C(Nc1ccccc1)Nc1nccs1	-	-	-	27	-	30	-	BODIPY interf DR=-
O=S(=O)(c1sccc1Br)n1c(CN2CCOCC2)nc2ccccc21	-	-	.	-	.	.	.
CCn1c(-c2cc3c(C(F)(F)F)nn(C)c3s2)n[nH]c1=S	-	-	-	20	-	34	-	BODIPY interf DR=-
Clc1ccc(CN2CCN(c3ncc(Cc4ccccc4)cn3)CC2)c(Cl)c1	-	-	.	-	.	.	.
CCOCCCNC(=O)C1CCN(C(=O)N(C)C)CC1	-	-	-	20	-	-	-
CC(C)Sc1cc(N2CCOCC2)nc(-c2ccc(Cl)cc2)n1	-	-	-	-	-	.	.
Cn1ncc(Br)c1C(=O)NC1CCCCCCC1	-	-	-	-	-	.	.

Source: PubChem (several laboratories)
